Rows were chosen to be rich in hits. Some 7.8% of all compounds tested hit in one or more screens of this group.
Shh pathway inh: Sonic Hedgehog pathway inhibition. Shh-LIGHT2 Gli-luciferase reporter, 30 h. inhibition, % (test concentration not listed). 22,000 tested, 2.1% active;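 active = mean inhibition across valid replicates above about 65%, limit read from the data; inconclusive = mean under the limit, yet half or more replicates past it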;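 also: pathway switched on by Shh-conditioned medium diluted 1 in 25 in low serum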
MITF inh: inhibitors of MITF | 37,000 tested, 0.28% active | TRPM1 promoter luciferase, luminescence, 24 h | inhibition, % (concentration not given with the values) | AID 2240; in the data active = inhibition above about 85%; inconclusive = no clear call, values can overlap the other calls; inactive = below about 68%;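 also: human melanocyte line stably carrying TRPM1 promoter luciferase reporter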
NOMO-1 viab: STK33 inhibitor candidate reducing NOMO-1 cell viability; NOMO-1 AML viability, CellTiter-Glo luminescence, 72 h; inhibition, % (concentration not given with the values); 37,000 tested, 7.5% active; AID 2330; in the data active = inhibition above about 80%; inconclusive = no clear call, values can overlap the other calls
Hits are given with their value.

How did O=C1NC(=O)c2cc(-c3ccccc3)ccc21 do in these assays?
Shh pathway inh: inactive; MITF inh: inactive; NOMO-1 viab: inactive

Results for O=C(NCCc1ccccc1)c1ccc(-c2ccccc2)cc1 ?
MITF inh: inactive; NOMO-1 viab: inactive

What do the screens show for `O=C(c1cc2ccccc2oc1=O)N(Cc1ccccc1)c1ccccn1`?
MITF inh: inactive; NOMO-1 viab: inactive

How did C[C@@H]1CN([C@H](C)CO)C(=O)c2cccc(N(C)C)c2O[C@H]1CN(C)Cc1ccc(-c2ccccc2)cc1 do in these assays?
Shh pathway inh: inactive; MITF inh: inactive; NOMO-1 viab: 86

What do the screens show for `C=C(C)[C@@H]1CC[C@]2(C(=O)O)CC[C@]3(C)[C@H](CCC4[C@]5(C)C(CC[C@]43C)[C@@](C)(CO)[C@@H](O)[C@@H]5C(=O)O)C12` (stereo partly specified)?
Shh pathway inh: inactive; MITF inh: inactive; NOMO-1 viab: inactive

What do the screens show for `COc1ccc(NC(=O)N(C)C[C@H]2Oc3ccc(NS(=O)(=O)c4cn(C)cn4)cc3CC(=O)N([C@H](C)CO)C[C@H]2C)cc1`?
Shh pathway inh: inactive; MITF inh: inactive; NOMO-1 viab: inactive

How did CS(=O)(=O)N(CC(=O)Nc1ccc2ccccc2c1)c1cccc2ccccc12 do in these assays?
MITF inh: inactive; NOMO-1 viab: inactive

Results for COc1cc2c(cc1NC(=O)COc1ccc(Br)cc1Cl)oc1ccccc12 ?
MITF inh: inactive; NOMO-1 viab: 127.7

Results for COc1ccccc1OC(C)C(=O)Nc1c(C)n(C)n(-c2ccccc2)c1=O (stereo unspecified) ?
MITF inh: inactive; NOMO-1 viab: inactive

How did COc1cc(NC(=O)Cn2nc(C(F)(F)F)c(Cl)c2C)cc(OC)c1OC do in these assays?
MITF inh: inactive; NOMO-1 viab: inactive

Results for O=C(COc1ccc([N+](=O)[O-])cc1)Nc1cc(Cl)ccc1O ?
MITF inh: inactive; NOMO-1 viab: inactive

What do the screens show for `COC(=O)c1ccc(NC(=O)CCC(=O)c2ccc(Br)cc2)cc1`?
MITF inh: inactive; NOMO-1 viab: inactive

How did CCNC(=S)N1N=C2c3ccccc3CCC2C1c1ccc(F)cc1 (stereo unspecified) do in these assays?
MITF inh: inactive; NOMO-1 viab: 113

Results for CCOC(=O)c1cccc(NC(=O)COc2ccc(Br)cc2)c1 ?
MITF inh: inactive; NOMO-1 viab: inactive

How did Cc1csc2sc(-c3ccnc(SCc4ccccc4)n3)c(C)c12 do in these assays?
Shh pathway inh: inactive; MITF inh: inactive; NOMO-1 viab: inactive

Results for O=C(Nc1ccccc1)c1ccc(CSc2nnc(-c3ccncc3)n2-c2ccccc2)cc1 ?
MITF inh: inactive; NOMO-1 viab: inactive

How did COC(=O)COc1cccc(NC(=O)c2ccc(Cl)c(Cl)c2)c1 do in these assays?
MITF inh: inactive; NOMO-1 viab: 108

Results for C[C@@H]1CCCCO[C@H](CN(C)Cc2ccc(C(=O)O)cc2)[C@@H](C)CN([C@H](C)CO)C(=O)c2cc(NC(=O)c3ccccc3)ccc2O1 ?
MITF inh: inactive; NOMO-1 viab: inactive

How did COc1ccc(NC(=O)Nc2ccc3c(c2)CC(=O)N([C@H](C)CO)C[C@@H](C)[C@@H](CN(C)Cc2ccc(C(=O)Nc4ccccc4N)cc2)O3)cc1 do in these assays?
MITF inh: inactive; NOMO-1 viab: 90

How did CCCC1=NN(C(=O)C(C)(C)C)C(=O)C1Cc1c(F)cccc1Cl (stereo unspecified) do in these assays?
Shh pathway inh: inactive; MITF inh: inactive; NOMO-1 viab: inconclusive

Results for Cc1ccc(S(=O)(=O)Nc2ccc3c(c2)CC(=O)N([C@H](C)CO)C[C@H](C)[C@H](CN(C)Cc2ccc(C(F)(F)F)cc2)O3)cc1 ?
Shh pathway inh: inactive; MITF inh: inactive; NOMO-1 viab: 104.3

Results for CCC(=O)N1c2ccccc2-c2nnc(SC)nc2OC1c1ccccc1 (stereo unspecified) ?
Shh pathway inh: inactive; MITF inh: inactive; NOMO-1 viab: inactive

How did Cc1cc(C(=O)Nc2ccc(OCC(=O)O)cc2)ccc1[N+](=O)[O-] do in these assays?
MITF inh: inactive; NOMO-1 viab: inactive

What do the screens show for `O=c1c2ccccc2nnn1CN1CCCCC1`?
Shh pathway inh: inactive; MITF inh: inactive; NOMO-1 viab: inactive

Results for O=S(=O)(c1ccccc1)c1nc(-c2cccs2)oc1NCC1CCCO1 (stereo unspecified) ?
MITF inh: inactive; NOMO-1 viab: inactive

What do the screens show for `C[C@@H]1CN([C@H](C)CO)C(=O)c2cccc(NC(=O)Nc3ccc(C(F)(F)F)cc3)c2O[C@@H]1CN(C)C(=O)Nc1ccc(C(F)(F)F)cc1`?
Shh pathway inh: inactive; MITF inh: inactive; NOMO-1 viab: 98

What do the screens show for `O=C(CCS(=O)(=O)c1nc(-c2ccccc2)cc(C(F)(F)F)n1)Nc1ccc(Cl)cc1Cl`?
MITF inh: inactive; NOMO-1 viab: 125.5

Results for C[C@H]1CN([C@@H](C)CO)C(=O)Cc2cc(NC(=O)Nc3cccc4ccccc34)ccc2O[C@@H]1CN(C)Cc1ccc(-c2ccccc2)cc1 ?
Shh pathway inh: inactive; MITF inh: inactive; NOMO-1 viab: 96.0

Screening results deposited in PubChem BioAssay by Broad Institute.
